Source: PubChem BioAssay (Tox21)
Records with an inconclusive call do not appear. A call without a number means that no potency is given here. Active and inactive are the calls of the source. The call rests on the fitted dose curve; in most records, active means well fitted curve in the direction sought with a large enough effect in the repeat runs; inconclusive means weak or mixed curves; inactive means no such curve, though single readings can be large; an effect the other way counts as inactive or inconclusive.
Further: nearly all actives have a fitted effect of over 50% in size.
Potency means the concentration at half of the fitted maximal effect.

The molecules below were run against Voltage-gated inwardly rectifying potassium channel KCNH2 (Homo sapiens) (UniProt Q12809) (assay: Human Ether-a-go-go-Related Gene (hERG) channel small molecule antagonists: fluorescence cell-based qHTS assay (AID 1671200)). Conditions: hERG-U2OS cells, FluxOR thallium flux fluorescence; series mostly up to 76.8 µM.
Chain of Voltage-gated inwardly rectifying potassium channel KCNH2 (Homo sapiens) (Q12809 whole entry, looked up): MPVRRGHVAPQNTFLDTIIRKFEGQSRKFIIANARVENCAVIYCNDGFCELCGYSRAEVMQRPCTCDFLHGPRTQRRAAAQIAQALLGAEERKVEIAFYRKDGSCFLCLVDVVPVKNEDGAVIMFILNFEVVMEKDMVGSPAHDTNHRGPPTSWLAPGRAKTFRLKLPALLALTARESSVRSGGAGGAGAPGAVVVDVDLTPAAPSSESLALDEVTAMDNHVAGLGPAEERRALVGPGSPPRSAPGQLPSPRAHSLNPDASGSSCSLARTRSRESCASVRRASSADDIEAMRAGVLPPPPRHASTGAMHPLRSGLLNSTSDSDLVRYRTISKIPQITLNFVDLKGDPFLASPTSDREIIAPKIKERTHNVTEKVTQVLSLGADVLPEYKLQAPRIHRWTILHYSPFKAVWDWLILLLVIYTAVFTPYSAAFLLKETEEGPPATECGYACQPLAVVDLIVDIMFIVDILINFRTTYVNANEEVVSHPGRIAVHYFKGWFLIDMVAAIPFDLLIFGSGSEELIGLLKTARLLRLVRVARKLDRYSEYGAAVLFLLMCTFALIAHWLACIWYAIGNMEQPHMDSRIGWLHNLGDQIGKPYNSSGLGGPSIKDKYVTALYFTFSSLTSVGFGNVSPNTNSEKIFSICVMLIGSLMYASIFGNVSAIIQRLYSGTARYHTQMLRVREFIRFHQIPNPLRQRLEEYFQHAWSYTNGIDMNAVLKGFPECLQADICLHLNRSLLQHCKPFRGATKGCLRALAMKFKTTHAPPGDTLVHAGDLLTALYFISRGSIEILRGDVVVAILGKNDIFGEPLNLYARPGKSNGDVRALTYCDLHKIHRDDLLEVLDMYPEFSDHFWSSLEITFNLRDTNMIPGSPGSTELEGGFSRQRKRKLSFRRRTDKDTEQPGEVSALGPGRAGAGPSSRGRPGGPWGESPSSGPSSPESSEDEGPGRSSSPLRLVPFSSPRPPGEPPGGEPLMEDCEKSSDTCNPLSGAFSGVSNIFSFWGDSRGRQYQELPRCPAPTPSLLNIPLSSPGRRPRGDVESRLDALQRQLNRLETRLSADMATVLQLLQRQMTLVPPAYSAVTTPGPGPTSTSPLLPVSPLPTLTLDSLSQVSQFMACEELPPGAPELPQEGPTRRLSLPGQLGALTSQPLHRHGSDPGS
Outline: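 U2OS cells expressing the channel were plated at 1000 cells/well, incubated overnight at 37 C, then loaded with FluxOR II thallium-sensitive dye for 1 h at room temperature in the dark, with a further 10 min at room temperature before stimulation.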
In the case of CCCCN1C(=O)[C@@H]([C@H](O)C2CCCCC2)NC(=O)C12CCN(Cc1ccc(Oc3ccc(C(=O)O)cc3)cc1)CC2, the Potency is reported as 19.5 µM (active). With C[C@H]1[C@H]2CC[C@H]3[C@@H]4CC=C5C[C@@H](N(C)C)CC[C@]5(C)[C@H]4CC[C@]23CN1C the Potency was “inactive”. For CC(C)=CCOc1ccc(/C=C/C(=O)c2ccc(OCC=C(C)C)cc2OCC(=O)O)cc1, the Potency was “inactive”. In the case of COC(=O)C1=C(C)NC(C)=C(C(=O)OCCc2ccc(N3CCN(C(c4ccccc4)c4ccccc4)CC3)cc2)C1c1cccc([N+](=O)[O-])c1 (centres undefined), the Potency is reported as “inactive”. With CCCCCCCCCCCCCCCC[N+](C)(C)CCN(Cc1ccc(OC)cc1)c1ncccn1 the Potency was 0.338 µM (active). For Clc1ccc(C(Cn2ccnc2)OCc2ccc(Sc3ccccc3)cc2)c(Cl)c1 (centres undefined), the Potency was 9.52 µM (active). In the case of C/C(=C(/OCCOc1ccc(Cl)cc1)c1ccc(Cl)cc1Cl)n1ccnc1, the Potency is reported as 6.74 µM (active). In the case of CCOC(=O)/C=C(C)/C=C/C=C(C)/C=C/c1c(C)cc(OC)c(C)c1C, the Potency is reported as “inactive”. [Cl][Bi]([Cl])([c]1ccccc1)([c]1ccccc1)[c]1ccccc1 was tested, and the Potency was 13.7 µM (active). NNC(=O)c1cccc(C(=O)NN)c1 was tested, and the Potency was “inactive”. In the case of COc1ccc(CN2CCN(C(c3ccc(F)cc3)c3ccc(F)cc3)CC2)c(OC)c1OC, the Potency is reported as 0.674 µM (active). With NC(=O)C1(N2CCCCC2)CCN(CCCN2c3ccccc3CCc3ccc(Cl)cc32)CC1 the Potency was 1.34 µM (active). For Cc1[nH]nc2c1N=C(c1ccccc1Cl)c1cc([N+](=O)[O-])ccc1N2, the Potency was 8.71 µM (active). For CCN(C(=O)c1cc(C)cc(OC[C@H](C)Nc2ccncc2)c1)C(C)C, the Potency was 17.2 µM (active). For C[n+]1ccn(Cc2ccccc2)c1, the Potency was “inactive”. In the case of CCN(C(=O)N(CC)c1ccccc1)c1ccccc1, the Potency is reported as “inactive”. In the case of COc1cccc2c1C(=O)c1c(O)c3c(c(O)c1C2=O)C[C@@](O)(C(=O)CO)C[C@@H]3O[C@H]1C[C@H](N)[C@H](O[C@@H]2CCCCO2)[C@H](C)O1, the Potency is reported as “inactive”. Cc1c(C)c2c(c(C)c1O)CCC(C)(COc1ccc(CC3SC(=O)NC3=O)cc1)O2 (centres undefined) was tested, and the Potency was “inactive”. For CCCCC(CC)COC(=O)c1ccccc1C(=O)O (centres undefined), the Potency was “inactive”. With N/C(=N\N=C\c1ccc(Cl)cc1)N/N=C/c1ccc(Cl)cc1 the Potency was 2.39 µM (active). With COc1cc(-c2nc(NC(=O)c3cc4cc(C)cc(C)c4n3CC(=O)O)sc2CCC2CCCCC2)c(OC)cc1Cl the Potency was “inactive”. In the case of NNc1nc(-c2ccccc2)cs1, the Potency is reported as “inactive”. With CCCC1O[C@@H]2C[C@H]3[C@@H]4CCC5=CC(=O)C=C[C@]5(C)[C@H]4[C@@H](O)C[C@]3(C)[C@]2(C(=O)CO)O1 (some centres undefined) the Potency was “inactive”.

The molecules below were run against Cytochrome P450 3A4 (Homo sapiens) (UniProt P08684) (assay: Cytochrome P450 Family 3 Subfamily A Member 4 (CYP3A4) small molecule antagonists: luciferase reporter qHTS assay (AID 1671201)). Conditions: P450-Glo CYP3A4 enzyme, luciferin luminescence, 1 h; series mostly up to 115 µM.
Chain of Cytochrome P450 3A4 (Homo sapiens) (P08684 whole entry, looked up): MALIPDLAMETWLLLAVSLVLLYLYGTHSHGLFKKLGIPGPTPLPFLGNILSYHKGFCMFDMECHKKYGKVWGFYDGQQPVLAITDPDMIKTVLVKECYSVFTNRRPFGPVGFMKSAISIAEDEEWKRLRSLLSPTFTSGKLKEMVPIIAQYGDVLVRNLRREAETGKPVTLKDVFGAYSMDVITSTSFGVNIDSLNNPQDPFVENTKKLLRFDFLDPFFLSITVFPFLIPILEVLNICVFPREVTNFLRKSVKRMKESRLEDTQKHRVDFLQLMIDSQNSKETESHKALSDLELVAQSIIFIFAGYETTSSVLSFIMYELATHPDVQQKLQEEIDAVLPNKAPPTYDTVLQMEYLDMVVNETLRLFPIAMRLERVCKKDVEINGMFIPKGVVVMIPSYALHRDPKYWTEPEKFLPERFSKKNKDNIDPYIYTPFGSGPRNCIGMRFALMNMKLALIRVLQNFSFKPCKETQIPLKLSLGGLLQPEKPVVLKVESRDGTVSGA
Outline: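 P450-Glo CYP3A4 system with proluciferin substrate; compounds preincubated 10 min RT with enzyme-substrate mix, then NADPH regeneration added for 1 h RT. Detection reagent 20 min, luminescence read as relative luminescence units.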
In the case of CC(C)=CCOc1ccc(/C=C/C(=O)c2ccc(OCC=C(C)C)cc2OCC(=O)O)cc1, the Potency is reported as “inactive”. With [Cl][Bi]([Cl])([c]1ccccc1)([c]1ccccc1)[c]1ccccc1 the Potency was 8.88 µM (active). In the case of NNC(=O)c1cccc(C(=O)NN)c1, the Potency is reported as 3.99 µM (active). For NC(=O)C1(N2CCCCC2)CCN(CCCN2c3ccccc3CCc3ccc(Cl)cc32)CC1, the Potency was “inactive”. In the case of O=C1C=CC(=O)N1, the Potency is reported as “inactive”. With CCCCC(CC)COC(=O)c1ccccc1C(=O)O (centres undefined) the Potency was “inactive”.
